Measurements: the supplement of paper PMC9446081
± gives the standard deviation of the averaged measurements.

What was measured:
Assay in all cases: relative enzymatic activity vs untreated control (fraction); higher = less inhibition
Settings in all cases: 100 µM; incubation time: 2 h at 37 C
[1] = test system: DNA gyrase
Description: (§1)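 In vitro enzymatic inhibition assays (ProFoldin kits) for 12 purified essential E. coli enzymes or complexes, each treated with 218 active antibacterial compounds at 100 µM for 2 h at 37°C. Read-outs were fluorescence or absorbance (phosphate detection, dye binding), converted to activity via standard curves and expressed relative to untreated DMSO controls.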

[2] = molecular target: DNA helicase (UniProt P0ACB1)
Sequence of DNA helicase (P0ACB1 whole entry): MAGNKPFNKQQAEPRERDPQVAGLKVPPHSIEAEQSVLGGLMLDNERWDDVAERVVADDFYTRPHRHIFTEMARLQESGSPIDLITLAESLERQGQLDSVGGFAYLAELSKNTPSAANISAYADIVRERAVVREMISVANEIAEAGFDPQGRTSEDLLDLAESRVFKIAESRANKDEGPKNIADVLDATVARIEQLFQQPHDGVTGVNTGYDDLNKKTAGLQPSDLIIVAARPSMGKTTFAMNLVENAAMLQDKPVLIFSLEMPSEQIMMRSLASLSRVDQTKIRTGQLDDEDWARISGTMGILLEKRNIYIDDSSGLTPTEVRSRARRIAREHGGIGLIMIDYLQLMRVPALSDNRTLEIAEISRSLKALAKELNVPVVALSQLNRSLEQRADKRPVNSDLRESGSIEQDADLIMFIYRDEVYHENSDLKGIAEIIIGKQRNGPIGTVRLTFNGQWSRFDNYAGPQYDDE
Description: as §1

[3] = molecular target: DNA ligase (UniProt B1XA82)
Sequence of DNA ligase (B1XA82 whole entry): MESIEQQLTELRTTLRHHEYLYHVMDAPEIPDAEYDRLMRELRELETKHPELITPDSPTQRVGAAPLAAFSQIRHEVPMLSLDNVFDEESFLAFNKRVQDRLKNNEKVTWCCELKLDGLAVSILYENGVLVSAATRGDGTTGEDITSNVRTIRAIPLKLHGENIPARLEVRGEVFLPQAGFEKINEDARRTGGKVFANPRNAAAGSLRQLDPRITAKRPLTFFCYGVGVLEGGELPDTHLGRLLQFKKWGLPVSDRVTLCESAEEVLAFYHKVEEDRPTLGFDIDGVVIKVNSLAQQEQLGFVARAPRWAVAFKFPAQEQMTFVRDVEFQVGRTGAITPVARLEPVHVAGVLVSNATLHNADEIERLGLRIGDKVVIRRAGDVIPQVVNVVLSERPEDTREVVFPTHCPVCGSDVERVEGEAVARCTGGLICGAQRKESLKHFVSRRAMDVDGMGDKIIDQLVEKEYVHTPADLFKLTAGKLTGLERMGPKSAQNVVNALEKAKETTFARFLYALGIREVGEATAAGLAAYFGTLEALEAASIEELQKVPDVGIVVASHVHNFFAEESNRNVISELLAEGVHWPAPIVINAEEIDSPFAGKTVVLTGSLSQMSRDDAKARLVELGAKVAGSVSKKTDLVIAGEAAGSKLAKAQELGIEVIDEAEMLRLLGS
Description: as §1

[4] = molecular target: DNA polymerase (UniProt P10443)
Sequence of DNA polymerase (P10443 whole entry): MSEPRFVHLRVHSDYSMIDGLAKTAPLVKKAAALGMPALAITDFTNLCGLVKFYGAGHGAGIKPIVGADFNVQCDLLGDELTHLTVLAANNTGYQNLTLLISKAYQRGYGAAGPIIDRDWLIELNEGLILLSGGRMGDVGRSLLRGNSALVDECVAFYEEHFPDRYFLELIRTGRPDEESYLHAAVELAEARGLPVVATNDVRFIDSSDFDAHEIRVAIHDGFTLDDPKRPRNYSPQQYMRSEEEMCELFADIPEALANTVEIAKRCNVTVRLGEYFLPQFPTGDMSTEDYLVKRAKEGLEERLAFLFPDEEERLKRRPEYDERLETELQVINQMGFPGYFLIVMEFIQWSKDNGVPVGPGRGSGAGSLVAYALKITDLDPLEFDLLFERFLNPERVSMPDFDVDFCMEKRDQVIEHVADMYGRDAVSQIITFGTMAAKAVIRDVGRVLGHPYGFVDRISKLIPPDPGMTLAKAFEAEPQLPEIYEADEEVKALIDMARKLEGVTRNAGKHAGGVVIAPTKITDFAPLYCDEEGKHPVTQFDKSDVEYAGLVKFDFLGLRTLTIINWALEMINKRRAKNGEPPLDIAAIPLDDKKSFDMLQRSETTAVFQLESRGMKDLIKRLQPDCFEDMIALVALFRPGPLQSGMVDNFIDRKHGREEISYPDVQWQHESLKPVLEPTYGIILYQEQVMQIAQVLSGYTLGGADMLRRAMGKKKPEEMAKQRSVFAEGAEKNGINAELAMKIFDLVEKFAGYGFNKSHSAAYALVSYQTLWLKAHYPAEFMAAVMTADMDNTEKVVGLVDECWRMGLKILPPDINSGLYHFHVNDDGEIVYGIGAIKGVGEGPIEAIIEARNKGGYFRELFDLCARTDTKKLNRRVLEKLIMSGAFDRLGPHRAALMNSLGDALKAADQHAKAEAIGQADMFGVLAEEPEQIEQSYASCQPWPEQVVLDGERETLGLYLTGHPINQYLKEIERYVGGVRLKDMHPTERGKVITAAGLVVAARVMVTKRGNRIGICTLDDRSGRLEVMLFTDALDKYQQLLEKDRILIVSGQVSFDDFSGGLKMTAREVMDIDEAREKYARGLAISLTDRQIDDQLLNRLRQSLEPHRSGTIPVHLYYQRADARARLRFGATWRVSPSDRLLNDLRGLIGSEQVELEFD
Description: as §1

[5] = molecular target: DNA primase (UniProt P0ABS7)
Sequence of DNA primase (P0ABS7 whole entry): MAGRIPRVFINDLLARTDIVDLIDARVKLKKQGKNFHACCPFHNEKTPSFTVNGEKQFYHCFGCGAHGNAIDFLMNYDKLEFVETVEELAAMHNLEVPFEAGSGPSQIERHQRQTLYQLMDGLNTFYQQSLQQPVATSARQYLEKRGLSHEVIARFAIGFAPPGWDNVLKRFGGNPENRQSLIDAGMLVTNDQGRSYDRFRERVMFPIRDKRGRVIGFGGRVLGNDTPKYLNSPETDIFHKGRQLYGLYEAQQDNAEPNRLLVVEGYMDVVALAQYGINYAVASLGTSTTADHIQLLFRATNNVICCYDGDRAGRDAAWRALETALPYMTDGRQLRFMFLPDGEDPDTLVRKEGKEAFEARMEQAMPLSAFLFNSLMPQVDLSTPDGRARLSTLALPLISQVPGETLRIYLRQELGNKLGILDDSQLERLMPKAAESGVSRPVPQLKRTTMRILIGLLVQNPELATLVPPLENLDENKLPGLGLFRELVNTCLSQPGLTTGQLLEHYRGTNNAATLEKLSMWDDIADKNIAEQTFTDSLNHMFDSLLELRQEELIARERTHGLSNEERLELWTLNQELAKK
Description: as §1

[6] = molecular target: GlmU (UniProt A7ZTU1)
Sequence of GlmU (A7ZTU1 whole entry, looked up): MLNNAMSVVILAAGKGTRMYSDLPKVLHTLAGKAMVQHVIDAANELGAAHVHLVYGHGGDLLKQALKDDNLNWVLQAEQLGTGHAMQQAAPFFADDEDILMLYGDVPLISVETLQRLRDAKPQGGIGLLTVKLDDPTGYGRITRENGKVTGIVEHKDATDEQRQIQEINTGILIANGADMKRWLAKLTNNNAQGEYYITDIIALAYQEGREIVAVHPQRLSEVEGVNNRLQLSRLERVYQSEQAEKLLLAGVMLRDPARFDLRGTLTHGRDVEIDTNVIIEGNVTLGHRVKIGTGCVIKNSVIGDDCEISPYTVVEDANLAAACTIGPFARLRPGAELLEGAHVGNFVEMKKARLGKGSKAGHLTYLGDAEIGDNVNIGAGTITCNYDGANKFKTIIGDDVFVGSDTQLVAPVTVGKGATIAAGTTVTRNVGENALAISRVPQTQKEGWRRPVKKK
Description: as §1

[7] = molecular target: Guanlyate kinase (UniProt Q0TBG1)
Sequence of Guanlyate kinase (Q0TBG1 whole entry): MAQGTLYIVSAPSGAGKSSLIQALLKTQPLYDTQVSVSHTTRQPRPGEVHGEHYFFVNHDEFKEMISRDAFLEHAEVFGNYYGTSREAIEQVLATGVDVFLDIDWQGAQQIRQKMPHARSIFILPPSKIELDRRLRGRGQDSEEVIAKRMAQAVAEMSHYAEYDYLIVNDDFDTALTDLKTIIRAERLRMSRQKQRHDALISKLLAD
Description: as §1

[8] = molecular target: MurA (UniProt Q3YX52)
Sequence of MurA (Q3YX52 whole entry): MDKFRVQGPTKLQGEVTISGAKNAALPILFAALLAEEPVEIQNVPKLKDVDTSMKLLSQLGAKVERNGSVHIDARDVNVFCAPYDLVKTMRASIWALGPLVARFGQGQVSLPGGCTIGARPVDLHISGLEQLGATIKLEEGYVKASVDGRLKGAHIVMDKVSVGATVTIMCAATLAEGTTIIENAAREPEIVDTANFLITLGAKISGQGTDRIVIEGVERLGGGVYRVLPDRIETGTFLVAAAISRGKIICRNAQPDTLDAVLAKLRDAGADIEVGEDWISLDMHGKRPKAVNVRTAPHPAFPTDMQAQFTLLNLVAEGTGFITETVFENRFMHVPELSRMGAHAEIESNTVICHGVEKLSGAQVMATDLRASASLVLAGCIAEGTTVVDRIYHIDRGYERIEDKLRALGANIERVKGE
Description: as §1

[9] = molecular target: T1, MurD (UniProt P14900)
T1 sequence (whole entry): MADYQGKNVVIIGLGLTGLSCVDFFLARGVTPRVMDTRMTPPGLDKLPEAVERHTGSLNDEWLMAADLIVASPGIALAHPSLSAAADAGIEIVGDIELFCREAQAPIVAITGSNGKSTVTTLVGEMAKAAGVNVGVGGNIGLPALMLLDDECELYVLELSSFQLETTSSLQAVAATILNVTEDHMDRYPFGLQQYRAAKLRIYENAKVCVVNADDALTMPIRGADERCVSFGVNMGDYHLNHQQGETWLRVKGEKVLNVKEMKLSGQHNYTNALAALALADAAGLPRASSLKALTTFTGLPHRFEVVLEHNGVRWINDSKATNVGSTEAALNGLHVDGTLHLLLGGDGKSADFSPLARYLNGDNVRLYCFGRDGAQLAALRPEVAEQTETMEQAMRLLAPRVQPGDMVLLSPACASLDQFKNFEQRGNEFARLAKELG
Description: as §1

[10] = molecular target: T2, MurF (UniProt P11880)
T2 sequence (whole entry): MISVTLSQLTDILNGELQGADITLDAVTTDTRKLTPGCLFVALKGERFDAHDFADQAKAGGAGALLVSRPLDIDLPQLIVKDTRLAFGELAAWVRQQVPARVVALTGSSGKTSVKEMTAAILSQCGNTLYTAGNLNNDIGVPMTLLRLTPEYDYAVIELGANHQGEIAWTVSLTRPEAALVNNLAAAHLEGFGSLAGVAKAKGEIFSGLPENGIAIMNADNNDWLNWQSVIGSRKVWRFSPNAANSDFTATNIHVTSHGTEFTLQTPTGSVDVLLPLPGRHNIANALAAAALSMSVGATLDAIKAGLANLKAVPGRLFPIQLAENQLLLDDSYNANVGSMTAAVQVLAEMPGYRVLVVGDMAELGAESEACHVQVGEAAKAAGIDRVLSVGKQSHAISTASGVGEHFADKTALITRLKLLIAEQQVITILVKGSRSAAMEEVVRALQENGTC
Description: as §1

[11] = test system: RNA polymerase
Description: as §1

Row | Compound | relative enzymatic activity [1] | relative enzymatic activity [2] | relative enzymatic activity [3] | relative enzymatic activity [4] | relative enzymatic activity [5] | relative enzymatic activity [6] | relative enzymatic activity [7] | relative enzymatic activity [8] | relative enzymatic activity [9] | relative enzymatic activity [10] | relative enzymatic activity [11]
1 | CN(C)[C@@H]1C(=O)[C@@H](C(N)=O)C(=O)[C@@]2(O)C(=O)[C@@H]3C(=O)c4c(O)c(NC(=O)CN5CCCC5)cc(F)c4C[C@H]3C[C@@H]12 | 0.0486 ± 0.069 | 0.103 ± 0.0053 | 0.94816 ± 9.1e-05 | 1.06 ± 0.31 | 0.456 ± 0.15 | 0.9445 ± 0.0056 | 0.347 ± 0.035 | 0.63 ± 0.26 | 0.632 ± 0.45 | 0.943 ± 0.19 | 0.118 ± 0.028
2 | O=C([O-])C1=C(CSc2nnnn2CS(=O)(=O)[O-])CSC2C(NC(=O)C(O)c3ccccc3)C(=O)N12.[Na+].[Na+] (stereo not drawn) | 0.964 ± 0.12 | 0.74 ± 0.14 | 1.26 ± 0.45 | 1.24 ± 0.4 | 0.753 ± 0.0084 | 1.1 ± 0.034 | 0.879 ± 0.012 | 0.1 ± 0.034 | 0.217 ± 0.2 | 1.03 ± 0.24 | 0.815 ± 0.068
3 | O=C(Cn1cnnn1)NC1C(=O)N2C(C(=O)O)=C(CSc3nncs3)CSC12 (stereo not drawn) | 0.793 ± 0.43 | 0.757 ± 0.21 | 0.955 ± 0.18 | 0.505 ± 0.68 | 0.828 ± 0.017 | 1.045 ± 0.0046 | 0.932 ± 0.17 | 0.307 ± 0.16 | 0.598 ± 0.37 | 1.01 ± 0.22 | 0.799 ± 0.011
4 | O=C(O)c1cn(C2CC2)c2cc(N3CCNCC3)c(F)cc2c1=O | 0.0423 ± 0.06 | 0.645 ± 0.22 | – | 0.688 ± 0.4 | 0.687 ± 0.18 | 1.09 ± 0.16 | 0.932 ± 0.065 | 0.705 ± 0.28 | 0.576 ± 0.41 | 0.991 ± 0.21 | 0.771 ± 0.006
5 | CN(C)c1ccc(O)c2c1C[C@@H]1C[C@@H]3[C@@H](N(C)C)C(=O)C(C(N)=O)=C(O)[C@]3(O)C(=O)[C@H]1C2=O | 0.00646 ± 0.0091 | 0.123 ± 0.0035 | 0.699 ± 0.021 | 0.021 ± 0.0081 | 0.424 ± 0.027 | 0.655 ± 0.21 | 0.152 ± 0.014 | 0.0751 ± 0.025 | 0.665 ± 0.43 | 1.21 ± 0.043 | 0.00236 ± 0.0021
6 | CCn1cc(C(=O)O)c(=O)c2cc(F)c(N3CCNCC3)cc21 | 0.00604 ± 0.0086 | 0.468 ± 0.034 | 0.906 ± 0.16 | 1.37 ± 0.53 | 0.659 ± 0.12 | 1.01 ± 0.015 | 1.01 ± 0.11 | 0.799 ± 0.017 | 0.573 ± 0.36 | 0.977 ± 0.21 | 0.849 ± 0.075
7 | CCN1CCN(C(=O)NC(C(=O)NC2C(=O)N3C(C(=O)O)=C(CSc4nnnn4C)CSC23)c2ccc(O)cc2)C(=O)C1=O (stereo not drawn) | 0.414 ± 0.27 | 0.636 ± 0.11 | 1.35 ± 0.11 | 1.23 ± 0.34 | 0.673 ± 0.16 | 1.09 ± 0.17 | 0.828 ± 0.076 | 0.0994 ± 0.0088 | 0.546 ± 0.35 | 0.965 ± 0.23 | 0.96 ± 0.2
8 | O=[N+]([O-])c1ccc(O)c2ncccc12 | 0.501 ± 0.24 | 0.584 ± 0.12 | 0.808 ± 0.033 | 0.979 ± 0.076 | 0.759 ± 0.023 | 1.03 ± 0.047 | 0.765 ± 0.026 | 0.291 ± 0.12 | 0.588 ± 0.39 | 0.989 ± 0.21 | 0.7483 ± 0.0011
9 | CON=C(C(=O)NC1C(=O)N2C(C(=O)[O-])=C(COC(N)=O)CSC12)c1ccco1.[Na+] (stereo not drawn) | 1.06 ± 0.11 | 0.47 ± 0.024 | 1.36 ± 0.18 | 1.12 ± 0.2 | 0.69 ± 0.18 | 1.12 ± 0.054 | 0.9 ± 0.019 | 0.117 ± 0.034 | 0.72 ± 0.49 | 1.02 ± 0.23 | 0.866 ± 0.088
